This note sets out measurements from ChEMBL document CHEMBL3988442, “University of Dundee, Small-Polar-MMV Screening Library” (2021).

Hit rate of the full screen: of about 48,000 compounds, about 13,000 (27%) showed an effect of 50% or more. The list shows a part of the results.

The subject of the experiment is Wolbachia pipientis. The experiment is described as follows: Anti-Wolbachia Cell-Based Screen. The experiment is classed as functional. Also on record: scale not given: in the data most compounds retested in dose-response had high values. The settings on record: 5 µM.
With `COc1cc2nc3n(c(=O)c2cc1OC)CCN(C)CC3`, the “Percent Effect” value is listed as -3.498%.
Under `CCCN1CCC(c2cc(CCOc3ccc(C(F)(F)F)cc3)[nH]n2)C1` (centres undefined) stands 115.7%.
Under `Cc1cc(NC(=O)CN2CCn3c(nnc3C(C)C)C2)on1` stands -16.14%.
Under `Cc1cc2n(n1)CC(CNC1CCN(Cc3ccccc3C)CC1)CN2` (centres undefined) stands -1.399%; under `O=C(c1ccco1)N1CC(S(=O)(=O)c2ccc(Cl)cc2)C1`, 72.73%; under `N#Cc1ccc(OCCCN2CCc3cncnc3C2)cc1`, -6.561%.
Regarding `O=C(O)C(F)(F)F.c1cnc(N2C[C@H]3CCN(CC4CC4)C[C@H]3C2)cn1`, the “Percent Effect” value is on record as 93.44%.
Consider `CCN1CCCC(CNC(=O)C2(c3cc(C)cc(C)c3)CCC2)C1` (centres undefined), for which the “Percent Effect” value came out at 97.54%.
On to `CN1CCC(N2CCN(C(C(=O)O)c3cccc4c3OCC4)CC2)CC1` (centres undefined), for which the “Percent Effect” value was found to be -2.868%.
On to `CCN(Cc1cc(Cl)ccc1OC)Cc1cc(C)nn1C`, for which the “Percent Effect” value is reported as -10.03%.
Under `CCCS(=O)(=O)N1CC[C@H]2OCC[C@@]2(c2nnc(C)o2)C1` stands -9.465%; under `CCN1CCN(C(=O)CCC2CCN(C(C)CSC)CC2)CC1` (centres undefined), 2.757%.
Next, `CCN(C)S(=O)(=O)NCC1(c2ccccc2Br)CC1`: 2.269%; `CN(C)C(=O)N1CCn2nc(CNC(=O)CCC(F)(F)F)cc2C1`: -4.672%; `CN1CCN(CC2CC2)C(=O)C12CCN(c1nccs1)CC2`: -15.71%.
Next, `CCCc1nccn1-c1cccc(C(C)O)c1` (centres undefined): 0.8056%; `CCCc1cncnc1N1CCC(NCc2cc3ccccc3[nH]2)CC1`: -18.7%.
On to `COc1cccc(CN2C[C@@H]3CC[C@@](O)(c4ccccn4)[C@@H]3C2)c1OC.O=C(O)CC(O)(CC(=O)O)C(=O)O`, for which the “Percent Effect” value is on record as 115.9%.
Under `O=C(NCc1cccnc1)C1=NOC2(CCN(S(=O)(=O)C3CC3)C2)C1` (centres undefined) stands -5.335%.
Next, `NC(=O)C1(CCCc2cccnc2)CCCN(c2ncccn2)C1` (centres undefined): -4.242%; `O=C(O)C(F)(F)F.O=C(c1ccccn1)N1CCC2(CC1)C(=O)Nc1ccccc12`: -9.696%; `CN1CCN(C(=O)c2cncc(CC3CCCN(C)C3)c2)CC1` (centres undefined): -11.29%.
Consider `CCc1cnc(NCC(c2ccncc2)N2CCOCC2)nc1` (centres undefined), for which the “Percent Effect” value is -11.49%.
Next, `CC(C)N(C)C(=O)C1CSCN1S(=O)(=O)c1cccs1` (centres undefined): 24.99%; `COCCN1CCC2(CC1)CN(C(=O)C1CC1)c1ccc(F)cc12.O=C(O)C(F)(F)F`: -7.452%.
Next, `Clc1ccc2oc(C3CCN(Cc4cccnc4)CC3)nc2c1`: -21.47%; `Cc1ccc(CC(=O)N2CCOC(c3nc(C(C)(C)C)n[nH]3)C2)cn1` (centres undefined): 10.27%.
Take `O=C(CSc1ccccc1)N1CCc2c(ncnc2N2CCOCC2)C1`: the “Percent Effect” value was 3.982%.
Under `O=C(CCc1ccccc1)NCC1CCN(Cc2ccccc2)CC1` stands 111.4%; under `CC(C)(C)CCN1CCN(Cn2nccc2-c2cccnc2)CC1`, -19.45%; under `NC(=O)C1(c2cnccn2)CCCN1Cc1cc2ccccc2o1` (centres undefined), -3.809%.
Under `CCn1cnnc1CNC(=O)NCC(O)c1ccc(OC)cc1` (centres undefined) stands 3.56%.
Next, `CCN1CC[C@@]2(C(=O)N(C)C)CCN(C(=O)Cc3ccccc3)CC[C@@H]12.O=C(O)C(F)(F)F`: 0.7047%.
For the molecule `CCc1nnc2n1CCN(C(=O)c1cc3ccc(F)cc3nc1C)C2`, the “Percent Effect” value stood at 4.903%.
For the molecule `COc1ccc(Br)cc1SCCS(C)(=O)=O`, the “Percent Effect” value came out at 106.5%.
On to `O=C(CCc1ccsc1)N1CCCCC1Cn1cccn1` (centres undefined), for which the “Percent Effect” value worked out at 114.6%.
Take `O=C(NC1CC1)[C@@H]1CCO[C@@H]2CCN(C3CCOCC3)C[C@@H]21.O=C(O)C(F)(F)F`: the “Percent Effect” value stood at -4.22%.
With `O=C(Cc1cccs1)N1Cc2nc(CN3CCCC3)oc2C1`, the “Percent Effect” value was determined as 101.2%.
Next, `CC(C)N(CC(N)=O)Cc1csc(-c2ncccn2)n1`: 8.567%; `CCOc1ccccc1NC(=O)NCc1ccoc1`: 6.288%; `O=C(c1ccc2cccc(F)c2n1)N1CCN(CCn2cncn2)CC1`: -17.81%.
On to `CN(c1ccc(-c2nc(C3CC3)no2)cn1)C1CCOCC1`, for which the “Percent Effect” value is 5.539%.
Turning to `COC1CCN(C(=O)NCC(N)=O)CC(=O)N(C)c2ccccc21` (centres undefined), the “Percent Effect” value was 98.17%.
`Cc1ccccc1C1(CNc2nnc(C)c(C)c2C#N)CCOCC1`: the “Percent Effect” value worked out at 10.33%.
For the molecule `Cc1nn(C)c(C)c1C(=O)NC(C)CC(=O)c1cccs1` (centres undefined), the “Percent Effect” value is listed as 89.66%.
Consider `CN(C)C(=O)CCS(=O)(=O)Cc1cc(Cl)c2c(c1)OCCO2`, for which the “Percent Effect” value worked out at 3.114%.
Next, `Cn1cc(C2(C)CN(Cc3ccc(Cl)c(F)c3)CCO2)cn1` (centres undefined): -1.471%; `Cc1csc(CN2C[C@@H]3COC[C@]3(C(=O)NCc3ccco3)C2)n1`: -36.74%; `OCCN1CCC(CNCc2cn(-c3ccccc3)nn2)CC1`: 3.58%.
Turning to `COCCN1CCN(c2ncnc3nc(C)cc(C)c23)CC1`, the “Percent Effect” value is recorded as -19.86%.
As to `O=C(Nc1ccccc1)N1CCC(N2Cc3ncccc3C2=O)CC1`, the “Percent Effect” value was -2.29%.
Under `CCOc1ccc(Cl)c(C(=O)NCc2ccc(C(=O)NC)cc2)n1` stands -13.09%; under `CCOCC(=O)N1CCC2(CC1)CN(Cc1cccnc1)C(=O)CO2`, 106.9%; under `CC(C)Cc1noc(CN2CCOCC2)n1`, -2.166%.
Next, `c1ccc(-c2nnc3sc(CCN4CCCCCC4)nn23)cc1`: 117.6%.
Under `Cc1nc(CN2C(=O)CCC23CCN(Cc2cccn2C)CC3)cs1.O=C(O)C(F)(F)F.O=C(O)C(F)(F)F` stands 110.4%; under `O=C(NCc1nnc2ccccn12)N1CCOC(c2cccs2)C1` (centres undefined), -3.405%.
As to `Cn1cc(-c2ncnc3c2CCN(C(=O)c2cscn2)CC3)cn1`, the “Percent Effect” value is 121.2%.
For `Cn1cc(CN(C(=O)c2ccc3ncsc3c2)C2CC2)cn1`, the “Percent Effect” value amounted to 77%.
